Results taken from PubChem BioAssay (Tox21).
Where “and” joins values, the source holds several entries; their conditions need not be identical. Equal entries are not always repeated. Records with an inconclusive call do not appear. The source holds several records for some structures; these can differ, active in one and inactive in another. Calls of active or inactive are those of the source. The call rests on the fitted dose curve; in most records, active means well fitted curve in the direction sought with a large enough effect in the repeat runs; inconclusive means weak or mixed curves; inactive means no such curve, though single readings can be large; an effect the other way counts as inactive or inconclusive.

Key:
[1] = A CellTox Green Cytotoxicity Assay to monitor cytotoxicity in HEK293 cells - 40 hour (AID 1224871); further: nearly all actives have a fitted effect of over 45% in size; further: potency means the concentration at half of the fitted maximal effect
Method in brief: (§1)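 Homogeneous no-lysis format: HEK293 cell suspension mixed with CellTox Green reagent, seeded, incubated 5 h at 37 C/5% CO2, then dosed by pintool with compound in DMSO.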

[2] = qHTS RealTime-Glo MT Cell Viability Assay in HepG2 cells - 8 hour (AID 1224873); further: nearly all actives have a fitted effect of over 55% in size
Method in brief: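 HepG2 cells mixed with RealTime-Glo MT reagents (NanoLuc plus cell-permeant prosubstrate) were seeded at 600 cells/well, incubated 5 h at 37 C/5% CO2, then pinned with compounds in DMSO; nonlytic luminescence tracked viability during 40 h treatment.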

[3] = A CellTox Green Cytotoxicity Assay to monitor cytotoxicity in HEK293 cells - 24 hour (AID 1224875); further: series mostly up to about 77 µM; nearly all actives have a fitted effect of over 45% in size
Method in brief: as §1

[4] = A CellTox Green Cytotoxicity Assay to monitor cytotoxicity in HepG2 cells - 16 hour (AID 1224876); further: nearly all actives have a fitted effect of over 45% in size; further: potency means the concentration at half of the fitted maximal effect
Method in brief: (§2)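 Fluorescent DNA-binding dye, 600 HepG2 cells/well, 5 h preincubation then compound in DMSO; same plates read at 0–40 h, 37 C.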

[5] = qHTS RealTime-Glo MT Cell Viability Assay in HepG2 cells - 32 hour (AID 1224877); further: nearly all actives have a fitted effect of over 55% in size; further: potency means the concentration at half of the fitted maximal effect
Method in brief: (§3)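 HepG2 suspension premixed with RealTime-Glo reagents is plated at 600 cells per well and left 5 h at 37 C/5% CO2. Compounds in DMSO then go in, and bioluminescence reflecting viable cell number is recorded over 40 h.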

[6] = A CellTox Green Cytotoxicity Assay to monitor cytotoxicity in HepG2 cells - 24 hour (AID 1224878); further: nearly all actives have a fitted effect of over 45% in size; further: potency means the concentration at half of the fitted maximal effect
Method in brief: as §2

[7] = A CellTox Green Cytotoxicity Assay to monitor cytotoxicity in HepG2 cells - 40 hour (AID 1224879); further: nearly all actives have a fitted effect of over 40% in size; further: potency means the concentration at half of the fitted maximal effect
Method in brief: as §2

[8] = qHTS RealTime-Glo MT Cell Viability Assay in HEK293 cells - 0 hour (AID 1224880)
Method in brief: (§4)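 Measured as luminescence from the same continuously cultured HEK293 wells at successive time points (0, 8, 16, 24, 32, 40 h) after compound addition. Reagent present from seeding; dosing at 5 h; incubation 37 C.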

[9] = A CellTox Green Cytotoxicity Assay to monitor cytotoxicity in HEK293 cells - 32 hour (AID 1224881); further: nearly all actives have a fitted effect of over 40% in size; further: potency means the concentration at half of the fitted maximal effect
Method in brief: as §1

[10] = A CellTox Green Cytotoxicity Assay to monitor cytotoxicity in HepG2 cells - 0 hour (AID 1224882); further: nearly all actives have a fitted effect of over 35% in size
Method in brief: as §2

[11] = A CellTox Green Cytotoxicity Assay to monitor cytotoxicity in HepG2 cells - 32 hour (AID 1224883); further: nearly all actives have a fitted effect of over 50% in size; further: potency means the concentration at half of the fitted maximal effect
Method in brief: as §2

[12] = A CellTox Green Cytotoxicity Assay to monitor cytotoxicity in HEK293 cells - 8 hour (AID 1224884); further: nearly all actives have a fitted effect of over 35% in size
Method in brief: as §1

[13] = qHTS RealTime-Glo MT Cell Viability Assay in HepG2 cells - 16 hour (AID 1224885); further: nearly all actives have a fitted effect of over 50% in size; further: potency means the concentration at half of the fitted maximal effect
Method in brief: as §3

[14] = qHTS RealTime-Glo MT Cell Viability Assay in HEK293 cells - 8 hour (AID 1224887); further: nearly all actives have a fitted effect of over 50% in size; further: potency means the concentration at half of the fitted maximal effect
Method in brief: as §4

[15] = A CellTox Green Cytotoxicity Assay to monitor cytotoxicity in HEK293 cells - 16 hour (AID 1224888); further: nearly all actives have a fitted effect of over 35% in size
Method in brief: as §1

[16] = qHTS RealTime-Glo MT Cell Viability Assay in HepG2 cells - 0 hour (AID 1224889); further: nearly all actives have a fitted effect of over 50% in size
Method in brief: as §3

[17] = A CellTox Green Cytotoxicity Assay to monitor cytotoxicity in HepG2 cells - 8 hour (AID 1224890); further: nearly all actives have a fitted effect of over 45% in size
Method in brief: as §2

[18] = qHTS RealTime-Glo MT Cell Viability Assay in HEK293 cells - 16 hour (AID 1224872); further: nearly all actives have a fitted effect of over 50% in size; further: potency means the concentration at half of the fitted maximal effect
Method in brief: (§5)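 Reads taken at 0, 8, 16, 24, 32 and 40 h from the same wells. HEK293 cells (600/well) carried RealTime-Glo reagents from seeding, with compound added after a 5 h settle at 37 C.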

[19] = qHTS RealTime-Glo MT Cell Viability Assay in HEK293 cells - 40 hour (AID 1224874); details: RealTime-Glo luminescence; max response: stronger effect = lower value; further: nearly all actives have a fitted effect of over 50% in size; further: potency means the concentration at half of the fitted maximal effect
Method in brief: as §4

[20] = qHTS RealTime-Glo MT Cell Viability Assay in HEK293 cells - 24 hour (AID 1224886); further: nearly all actives have a fitted effect of over 50% in size; further: potency means the concentration at half of the fitted maximal effect
Method in brief: as §5
On the % scale 0 is the no-effect control and ±100 the full control effect.

Oc1ccc(Cc2ccc(O)cc2)cc1
inactive: Potency [1] | outcome [2] | Potency [3] | Potency [4] | Potency [5] | Potency [6] | Potency [7] | outcome [8] | Potency [9] | outcome [10] | Potency [11] | Potency [12] | Potency [13] | Potency [14] | Potency [15] | outcome [16] | Potency [17]

CCOC(=O)NC(C)(C)Cc1ccc(Cl)cc1
inactive: Potency [18] | outcome [2] | max response [19] 0.66% | Potency [4] | Potency [5] | Potency [6] | Potency [7] | outcome [8] | outcome [10] | Potency [11] | Potency [12] | Potency [20] | Potency [14] | Potency [15] | outcome [16] | Potency [17]

C=CCc1cc(OC)c2c(c1)OCO2
inactive: Potency [18] | outcome [2] | max response [19] 8.43% | Potency [4] | Potency [5] | Potency [6] | Potency [7] | outcome [8] | outcome [10] | Potency [11] | Potency [12] | Potency [13] | Potency [20] | Potency [14] | outcome [16] | Potency [17]

NNCc1ccccc1
inactive: Potency [1] | Potency [18] | outcome [2] | Potency [3] | Potency [4] | Potency [5] | Potency [6] | Potency [7] | outcome [8] | Potency [9] | outcome [10] | Potency [11] | Potency [12] | Potency [14] | outcome [16] | Potency [17]

O=P(O)(O)CN(CP(=O)(O)O)CP(=O)(O)O
inactive: cytotoxicity increase [1] 32.5% [at 15.8 µM] | outcome [2] | activity change [3] 29.5% [at 15.8 µM, stronger effect = higher value] | Potency [4] | Potency [5] | Potency [7] | cytotoxicity increase [9] 21.6% [at 15.8 µM] | outcome [10] | Potency [11] | cytotoxicity increase [12] 30% [at 15.8 µM] | activity change [15] 27.1% [at 15.8 µM, stronger effect = higher value] | outcome [16] | Potency [17]

O=[N+]([O-])CCO
inactive: Potency [1] | Potency [18] | outcome [2] | max response [19] 3.11% | Potency [3] | Potency [5] | outcome [8] | Potency [9] | outcome [10] | Potency [12] | Potency [13] | Potency [20] | Potency [14] | Potency [15] | outcome [16] | Potency [17]

C[C@H](CN1CCOCC1)C(C(=O)N1CCCC1)(c1ccccc1)c1ccccc1
inactive: Potency [1] | outcome [2] | Potency [3] | Potency [4] | Potency [5] | Potency [6] | Potency [7] | outcome [8] | Potency [9] | outcome [10] | Potency [12] | Potency [13] | Potency [14] | Potency [15] | outcome [16] | Potency [17]

CN(C)C1CCCCC1
inactive: Potency [1] | outcome [2] | Potency [3] | Potency [4] | Potency [5] | Potency [6] | Potency [7] | outcome [8] | outcome [10] | Potency [11] | Potency [12] | Potency [14] | Potency [15] | outcome [16] | Potency [17]

CC#Cc1cc(C)nc(Nc2ccccc2)n1
inactive: Potency [1] | outcome [2] | Potency [3] | Potency [4] | Potency [5] | Potency [7] | outcome [8] | Potency [9] | outcome [10] | Potency [11] | Potency [12] | outcome [16] | Potency [17]

O=C(Cl)/C=C/C(=O)Cl
inactive: Potency [1] | Potency [18] | outcome [2] | Potency [3] | Potency [4] | Potency [5] | Potency [6] | Potency [7] | outcome [8] | Potency [9] | outcome [10] | Potency [11] | Potency [12] | Potency [13] | Potency [20] | Potency [14] | Potency [15] | outcome [16] | Potency [17]

O=C1C2CC=CCC2C(=O)N1SC(Cl)(Cl)Cl (stereo unspecified)
active: Potency [1] 6.81 µM | Potency [18] 3.83 µM | Potency [19] 43.5 µM and 3.41 µM | Potency [9] 21.5 µM | Potency [20] 43.5 µM and 3.41 µM | Potency [14] 27.1 µM
inactive and 42.9 µM (active): Potency [4] | Potency [13]
inactive and 10.8 µM (active): Potency [7]
inactive: outcome [8] | outcome [10] | Potency [12] | Potency [15] | outcome [16]
inactive and 12.1 µM (active): Potency [6]
inactive and 21.5 µM (active): Potency [5]
inactive and 9.61 µM (active): Potency [11]

CCc1cc(OC)c(C[C@H](C)N)cc1OC
inactive: Potency [1] | Potency [18] | outcome [2] | Potency [3] | Potency [4] | Potency [5] | Potency [6] | outcome [8] | Potency [9] | outcome [10] | Potency [11] | Potency [13] | Potency [20] | Potency [14] | outcome [16] | Potency [17]

C[C@]12C=CC(=O)C=C1CC[C@@H]1[C@@H]2CC[C@@]2(C)[C@H]1CC[C@]2(C)O
inactive: Potency [1] | Potency [18] | outcome [2] | max response [19] -19.7% | Potency [3] | Potency [4] | Potency [5] | outcome [8] | outcome [10] | Potency [11] | Potency [12] | Potency [13] | Potency [20] | Potency [14] | Potency [15] | outcome [16] | Potency [17]

C=CC=O
inactive: Potency [1] | Potency [18] | outcome [2] | Potency [3] | Potency [4] | Potency [5] | Potency [6] | outcome [8] | Potency [9] | outcome [10] | Potency [11] | Potency [20] | Potency [14] | Potency [15] | outcome [16] | Potency [17]

CCC(=O)c1ccc(Cl)cc1
inactive: Potency [1] | outcome [2] | Potency [3] | Potency [4] | Potency [5] | Potency [6] | Potency [9] | outcome [10] | Potency [11] | Potency [12] | Potency [13] | Potency [20] | Potency [15] | outcome [16] | Potency [17]

CCN[C@H](C)Cc1cccc(C(F)(F)F)c1
inactive: Potency [18] | outcome [2] | max response [19] -6.31% | Potency [3] | Potency [4] | Potency [5] | Potency [6] | Potency [7] | outcome [8] | Potency [9] | outcome [10] | Potency [11] | Potency [13] | Potency [20] | Potency [14] | Potency [15] | outcome [16] | Potency [17]
